Structures are written as SMILES. Inconclusive results are not listed. Activity calls are given as the source filed them. Unless noted, calls follow the shape of the dose curve; as a rule, active = well fitted curve in the direction sought with a large enough effect; inconclusive = small, poorly fitted or top-dose-only effect, or another doubt; inactive = no such curve, though single readings can be large; an effect the other way counts as inactive or inconclusive.

Data on 8 compounds can be found in PubChem BioAssay (NCATS).

In assay [1] the target is DNA repair nuclease/redox regulator APEX1 (Homo sapiens) (UniProt P27695). Description: qHTS Validation Assay for Inhibitors of the Human Apurinic/apyrimidinic Endonuclease 1 (APE1) (AID 1705;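 also: TAMRA fluorescence gain over two minutes as APE1 cuts a quenched THF abasic duplex; series mostly up to about 57 µM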). The gist of the method: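 Fluorogenic double-stranded THF abasic-site substrate (5'-TAMRA/3'-BHQ-2), 50 nM final. Enzyme preincubated with compound 15 min at room temperature, then substrate added. Kinetic fluorescence (ex 525/em 598 nm) read three times at 60 s intervals; activity taken as third-minus-first read difference.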

The nature of assay [2]: Counterscreen for APE1 Inhibitors: Fluorescent Dye Displacement Validation Assay (AID 1707). A digest of the protocol: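 Thiazole Orange displacement from dsDNA: 250 nM ThO with 50 nM TAMRA-labelled abasic-site (tetrahydrofuran) duplex in 50 mM Tris-HCl pH7.5, 50mM NaCl, 2 mM MgCl2, 0.01% Tween-20. Loss of endpoint fluorescence (ex 480 nm, em 540 nm) flags DNA binders.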
(Counterscreens check selectivity or assay interference.)

Assay [3] has as its target Endonuclease 4 (Escherichia coli (strain K12)) (UniProt P0A6C1). Put plainly: Counterscreen for APE1 Inhibitors: qHTS Validation Assay for Inhibitors of Endonuclease IV (AID 1708). A digest of the protocol:
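2 nM enzyme was preincubated with compounds for 15 min at room temperature in 50 mM Tris-HCl pH 7.5, 50 mM NaCl, 2 mM MgCl2, 1 mM DTT, 0.01% Tween-20. 50 nM THF-abasic TAMRA/BHQ-2 duplex substrate started the reaction.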

Assay [4] can be described thus: qHTS for differential inhibitors of proliferation of Plasmodium falciparum line 7G8 (AID 1815).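 Also: parasite growth measured after three days of incubation.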 Also: potency is read from the fitted curve at half-maximal effect.
Assay [5] is described as follows: qHTS for differential inhibitors of proliferation of Plasmodium falciparum line GB4 (AID 1816).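 Also: parasite growth measured after 72 h incubation.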 Also: potency is read from the fitted curve at half-maximal effect. The note with it: Potency: Plasmodium falciparum GB4 proliferation inhibition. A general note: Quantitative high-throughput screening tests each substance at several concentrations.
Assay [6] can be described thus: qHTS for differential inhibitors of proliferation of Plasmodium falciparum line 3D7 (AID 1876). Also: potency is read from the fitted curve at half-maximal effect.
Assay [7] is described as follows: qHTS for differential inhibitors of proliferation of Plasmodium falciparum line D10 (AID 1877).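 Also: parasites grown with compound for 72 h before DNA staining.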 Also: potency is read from the fitted curve at half-maximal effect.
The nature of assay [8]: qHTS for differential inhibitors of proliferation of Plasmodium falciparum line Dd2 (AID 1882). Also: nearly all actives have a fitted effect of over 65% in size. Also: potency is read from the fitted curve at half-maximal effect. The note with it: Potency: Plasmodium falciparum Dd2 proliferation inhibition. A digest of the protocol:
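SYBR Green I DNA fluorescence read-out, ex 485/em 535 nm. Signals were normalized to 0.29 uM artemisinin and DMSO wells, then corrected using vehicle-only plates flanking each stack. Parasite growth ran 72 h in erythrocytes before lysis.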

The nature of assay [9]: qHTS for differential inhibitors of proliferation of Plasmodium falciparum line W2 (AID 1883).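 Also: parasites grown with compound for 72 h before lysis and staining.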 Also: potency is read from the fitted curve at half-maximal effect. The following applies: Potency: Plasmodium falciparum W2 proliferation inhibition.
The nature of assay [10]: qHTS for differential inhibitors of proliferation of Plasmodium falciparum line HB3 (AID 1886).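 Also: parasites grown with compound for 72 h before SYBR Green readout.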 Also: potency is read from the fitted curve at half-maximal effect. The note with it: Potency: Plasmodium falciparum HB3 proliferation inhibition.
Assay [11] has as its target Ferritin light chain (Equus caballus) (UniProt P02791). Put plainly: qHTS Validation Assay for Identification of Novel General Anesthetics (AID 2323). Also: series mostly up to about 77 µM. The gist of the method: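 Horse-spleen apoferritin (10 uM) in PBS with 50% saturated 1-aminoanthracene; compounds pin-transferred, 10 min at room temperature. Fluorescence read at 380/535 nm, normalized to free 1-AMA and 1-AMA/apoferritin values; four-parameter Hill fit.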

For assay [12], the target named is ATP-dependent DNA helicase Q1 (Homo sapiens) (UniProt P46063). Description: qHTS Validation Assay for Inhibitors of RecQ-Like Dna Helicase 1 (RECQ1) (AID 2353). The gist of the method:
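50 nM RECQ1T1 preincubated 15 min with compound in Tris pH 8.0 buffer with MgCl2, DTT, Tween-20 and 2.5 ug/ml poly(dI-dC); started with 200 nM TAMRA/BHQ-2 forked duplex and 2 mM ATP. Unwinding read as fluorescence (525/598 nm), two reads 2 h apart.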

Assay [13] is described as follows: Cytometric Cell-Based qHTS for Inhibitors of the mTORC1 Signaling Pathway in MEF (Tsc2-/-, p53-/-) Cells (AID 2660). Also: potency is read from the fitted curve at half-maximal effect. The gist of the method:
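Readout: Alexa-488 phospho-rpS6 (Ser235/236) intensity divided by PI intensity, thresholded against 7.5 nM rapamycin wells and reported as % positive cells. PI cell count served as the viability measure. Compound exposure was 24 hrs at 37 degree Celsius.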

Assay [14] can be described thus: High Content Imaging Cell-Based qHTS for Inhibitors of the mTORC1 Signaling Pathway in MEF (Tsc2-/-, p53-/-) Cells (AID 2666).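 Also: percent of cells scored positive for phospho-rpS6 Ser235/236 immunostaining by imaging.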 Also: potency is read from the fitted curve at half-maximal effect. The gist of the method:
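Read-out: % positive cells per well, with thresholds from highest- and lowest-signal wells, based on phospho-rpS6 (Ser235/236) intensity normalized to Hoechst nuclear stain. Cells: Tsc2-/-, p53-/- MEFs carrying empty vector; compound 24 hrs, 37 degree Celsius.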

A short description of assay [15]: High Content Imaging Cell-Based qHTS for Inhibitors of the mTORC1 Signaling Pathway in MEF Cells (AID 2667). Also: potency is read from the fitted curve at half-maximal effect. A digest of the protocol:
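MEF (Tsc2-/-, p53-/-, WT Tsc2 re-expressed); cpd 24 h, 37 °C; PFA fix; Alexa-488 anti-p-rpS6 Ser235/236, PI, Hoechst; IN Cell imaging; Hoechst/Alexa-488 intensity ratio; % active cells, thresholds set from rapamycin and DMSO wells.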

Assay [16] addresses RecQ-like DNA helicase BLM (Homo sapiens) (UniProt P54132). Description: qHTS Validation Assay for Inhibitors of Bloom's syndrome helicase (BLM) (AID 2364). A digest of the protocol: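 BLM 50 nM in 25 mM Tris-HCl pH 8.0, 5 mM NaCl, 2 mM MgCl2, 1 mM DTT, 0.01% Tween-20, 2.5 ug/ml poly(dI-dC); 15 min cpd preinc, RT. Start: 200 nM forked DNA + 2 mM ATP (final). TAMRA read, 2 reads 2 h apart.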

Assay [17] in a line: qHTS Assay for Modulators of Human Peripheral Myelin Protein 22 (PMP22) Expression/Activity (AID 1967; active = well fitted curve in the direction sought with a large enough effect in the signal ratio; the % refers to the signal ratio). The gist of the method: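 Mouse MSC80 Schwann cells carrying Pmp22 promoter–green click beetle luciferase plus EF-alpha–red luciferase control, dosed 24 h at 37 °C. Dual-filter luminescence, overlap-corrected; %Activity from green/red ratio normalised to untreated cells, concentration-response curves fitted.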

Sequence of DNA repair nuclease/redox regulator APEX1 (Homo sapiens) (P27695 whole entry, looked up): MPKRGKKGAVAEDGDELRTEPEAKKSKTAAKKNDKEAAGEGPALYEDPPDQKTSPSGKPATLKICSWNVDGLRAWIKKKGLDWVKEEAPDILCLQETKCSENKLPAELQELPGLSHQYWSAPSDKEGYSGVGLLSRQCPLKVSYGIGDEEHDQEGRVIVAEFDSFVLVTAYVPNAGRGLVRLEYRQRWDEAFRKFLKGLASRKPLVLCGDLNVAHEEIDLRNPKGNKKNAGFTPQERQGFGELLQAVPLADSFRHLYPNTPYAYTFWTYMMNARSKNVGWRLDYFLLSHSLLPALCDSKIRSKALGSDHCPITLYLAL
Sequence of ATP-dependent DNA helicase Q1 (Homo sapiens) (P46063 whole entry, looked up): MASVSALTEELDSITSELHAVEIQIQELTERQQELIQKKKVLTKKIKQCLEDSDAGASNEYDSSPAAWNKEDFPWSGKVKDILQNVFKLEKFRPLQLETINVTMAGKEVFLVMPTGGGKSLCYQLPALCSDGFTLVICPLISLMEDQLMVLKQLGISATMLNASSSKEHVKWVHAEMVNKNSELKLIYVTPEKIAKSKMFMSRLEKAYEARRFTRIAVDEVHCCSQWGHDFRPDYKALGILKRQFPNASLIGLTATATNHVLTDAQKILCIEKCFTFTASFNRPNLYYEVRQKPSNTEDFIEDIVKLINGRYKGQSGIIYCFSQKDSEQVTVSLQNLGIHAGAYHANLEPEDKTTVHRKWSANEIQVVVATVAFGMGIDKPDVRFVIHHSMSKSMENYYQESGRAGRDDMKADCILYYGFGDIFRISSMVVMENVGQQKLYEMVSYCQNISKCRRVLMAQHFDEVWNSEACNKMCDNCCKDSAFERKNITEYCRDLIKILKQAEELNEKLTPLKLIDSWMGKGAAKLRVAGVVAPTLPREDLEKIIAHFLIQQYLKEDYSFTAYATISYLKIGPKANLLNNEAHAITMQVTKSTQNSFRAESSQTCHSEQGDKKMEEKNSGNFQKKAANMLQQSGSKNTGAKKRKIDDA
Sequence of RecQ-like DNA helicase BLM (Homo sapiens) (P54132 whole entry, looked up): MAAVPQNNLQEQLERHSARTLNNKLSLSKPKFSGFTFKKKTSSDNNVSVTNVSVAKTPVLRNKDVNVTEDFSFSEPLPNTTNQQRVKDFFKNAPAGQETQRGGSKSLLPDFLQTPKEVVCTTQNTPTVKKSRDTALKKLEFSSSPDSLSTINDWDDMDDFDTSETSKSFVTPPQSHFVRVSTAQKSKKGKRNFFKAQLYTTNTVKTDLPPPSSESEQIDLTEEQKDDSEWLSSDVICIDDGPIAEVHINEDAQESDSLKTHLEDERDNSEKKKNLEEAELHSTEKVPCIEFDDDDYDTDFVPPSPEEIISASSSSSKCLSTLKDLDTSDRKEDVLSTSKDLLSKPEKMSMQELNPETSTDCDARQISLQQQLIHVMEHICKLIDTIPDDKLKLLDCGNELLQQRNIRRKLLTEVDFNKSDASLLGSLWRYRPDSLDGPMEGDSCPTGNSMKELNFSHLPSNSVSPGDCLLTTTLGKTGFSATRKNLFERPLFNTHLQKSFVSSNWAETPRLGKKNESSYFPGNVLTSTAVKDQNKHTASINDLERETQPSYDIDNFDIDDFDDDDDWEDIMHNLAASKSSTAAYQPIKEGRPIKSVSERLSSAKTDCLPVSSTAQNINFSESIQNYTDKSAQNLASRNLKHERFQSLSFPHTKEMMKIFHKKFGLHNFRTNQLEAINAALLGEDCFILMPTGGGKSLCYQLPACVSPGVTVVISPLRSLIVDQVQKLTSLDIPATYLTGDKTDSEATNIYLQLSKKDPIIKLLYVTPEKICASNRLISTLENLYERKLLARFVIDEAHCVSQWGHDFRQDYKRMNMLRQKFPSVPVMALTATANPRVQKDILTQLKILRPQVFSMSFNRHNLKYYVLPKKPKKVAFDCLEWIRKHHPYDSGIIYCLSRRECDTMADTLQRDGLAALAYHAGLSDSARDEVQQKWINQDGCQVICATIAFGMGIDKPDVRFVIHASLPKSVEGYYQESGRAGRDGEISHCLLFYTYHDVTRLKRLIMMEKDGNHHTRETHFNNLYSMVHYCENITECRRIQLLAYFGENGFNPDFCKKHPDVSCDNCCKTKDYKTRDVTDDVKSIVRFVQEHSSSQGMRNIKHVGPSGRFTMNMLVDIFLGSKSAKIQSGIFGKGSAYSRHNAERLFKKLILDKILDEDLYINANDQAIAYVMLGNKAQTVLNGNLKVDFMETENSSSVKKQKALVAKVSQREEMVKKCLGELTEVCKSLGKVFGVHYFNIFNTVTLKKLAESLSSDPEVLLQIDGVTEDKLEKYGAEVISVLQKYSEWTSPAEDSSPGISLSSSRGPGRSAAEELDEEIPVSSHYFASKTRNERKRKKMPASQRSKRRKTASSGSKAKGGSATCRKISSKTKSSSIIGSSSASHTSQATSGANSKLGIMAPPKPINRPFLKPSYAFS
Sequence of Ferritin light chain (Equus caballus) (P02791 2-175 limits assumed): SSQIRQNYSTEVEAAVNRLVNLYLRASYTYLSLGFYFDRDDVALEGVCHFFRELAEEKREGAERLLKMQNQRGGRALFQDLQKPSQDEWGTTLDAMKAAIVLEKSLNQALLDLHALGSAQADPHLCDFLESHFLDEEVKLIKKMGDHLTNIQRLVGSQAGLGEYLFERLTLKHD

As to `CC1(C(=O)O)C2CCC(O2)C1(C)C(=O)O` (configuration not stated), the Potency result in assay [1], in assay [2], in [3] and in assay [12] was “inactive” throughout. For the same compound, the Potency in assay [4] is 3.55 µM (active); in assay [5], 3.16 µM (active); in assay [6], 2.24 µM (active); in assay [7], 1.58 µM (active); in assay [8], 5.01 µM (active); in [9], 1.12 µM (active). The Potency is 2.24 µM (active) in assay [10], 13.1 µM (active) in assay [13], 18.5 µM (active) in assay [14] and 3.69 µM (active) in [15]. Besides, in assay [11], the compound was classed as inactive.
For the compound `O=[N+]([O-])c1ccc2nc(N3CCNCC3)ccc2c1`, the Potency result in assay [1], in [2], in assay [3], in assay [12], in [16] and in assay [13] was “inactive” throughout. Moreover, the Potency entry in assay [14] and in [15] was “inactive” in each case. The Potency is 8.91 µM (active) in [4]; 12.6 µM (active) in [5]; 10 µM (active) in assay [6]; 12.6 µM (active) in assay [7]; 7.94 µM (active) in assay [9]; 12.6 µM (active) in [10]. In addition, the result in [11] was inactive.
Consider `O=[N+]([O-])c1cc(O)c(O)c([N+](=O)[O-])c1`, for which the Potency entry in assay [1], in assay [2], in assay [3], in assay [4], in assay [5] and in [6] was “inactive” in each case. Further, the Potency result in assay [7], in assay [8], in assay [9], in [10], in [12] and in assay [16] was “inactive” in each case. The Potency result in assay [13], in [14] and in assay [15] was “inactive” in each case. For the same compound, in assay [11], the compound was called inactive.
Regarding `COc1ccc2[nH]cc(CCN)c2c1`, the Potency result in [1], in assay [2], in assay [3], in assay [4], in [5] and in assay [6] was “inactive” throughout. Moreover, the Potency result in assay [7], in [8], in [9], in assay [10], in [12] and in assay [13] was “inactive” in each case. The Potency entry in assay [14] and in assay [15] was “inactive” throughout. Also, the compound was called inactive in assay [11].
On to `NC(Cc1ccc(N(CCCl)CCCl)cc1)C(=O)O` (configuration not stated), for which the Potency result in [1], in assay [2], in [3], in assay [12], in assay [16] and in [13] was “inactive” in each case. The Potency result in [14] and in [15] was “inactive” throughout. Besides, the Potency is 10 µM (active) in assay [4]; 11.2 µM (active) in assay [5]; 10 µM (active) in [6]; 12.6 µM (active) in [7]; 10 µM (active) in assay [9]; 12.6 µM (active) in assay [10]. For the same compound, in assay [11], the result was inactive.
Consider `CC(N)Cc1c[nH]c2ccc(O)cc12` (configuration not stated), for which the Potency entry in assay [1], in assay [2], in assay [3], in [4], in assay [5] and in [6] was “inactive” in each case. Also, the Potency result in assay [7], in [8], in assay [9], in [10], in [13] and in [14] was “inactive” in each case. In assay [15], the Potency result was “inactive”. Also, the compound was called inactive in assay [17] and in assay [11].
Take `NCCc1ccc(S(=O)(=O)F)cc1`: the Potency entry in assay [1], in assay [2], in assay [3], in assay [4], in assay [5] and in assay [6] was “inactive” each time. For the same compound, the Potency result in assay [7], in assay [8], in assay [10], in assay [16], in [13] and in assay [14] was “inactive” throughout. Moreover, the Potency entry in assay [15] was “inactive”. The result in assay [17] and in [11] was inactive.
With `NC(C(=O)O)c1cc(=O)[nH]o1` (configuration not stated), the Potency entry in assay [1], in assay [2], in assay [3], in [4], in assay [5] and in assay [6] was “inactive” each time. Also, the Potency entry in assay [7], in assay [8], in [9], in assay [10], in [16] and in [13] was “inactive” throughout. Further, the Potency result in assay [14] and in assay [15] was “inactive” throughout. The result in [17] and in [11] was inactive.
